{"source": "the supplement of paper PMC11732987", "about": "“Enantioselective OTUD7B fragment discovery through chemoproteomics screening and high-throughput optimisation” (Communications Chemistry, 2025)", "assay_in_all_cases": "log2 ratio of Biotin-Ahx-Ub-VS probe labelling (fragment/DMSO); higher = less target engagement (more negative = stronger competition), active = hit call of the paper (q ≤ 0.05, log2 ratio ≤ -1)", "conditions_in_all_cases": "compound concentration: 200 uM; treatment time: 3 h", "key": {"ALG13": {"target": "T1, ALG13 (UniProt Q9NP73)", "T1 sequence (whole entry)": "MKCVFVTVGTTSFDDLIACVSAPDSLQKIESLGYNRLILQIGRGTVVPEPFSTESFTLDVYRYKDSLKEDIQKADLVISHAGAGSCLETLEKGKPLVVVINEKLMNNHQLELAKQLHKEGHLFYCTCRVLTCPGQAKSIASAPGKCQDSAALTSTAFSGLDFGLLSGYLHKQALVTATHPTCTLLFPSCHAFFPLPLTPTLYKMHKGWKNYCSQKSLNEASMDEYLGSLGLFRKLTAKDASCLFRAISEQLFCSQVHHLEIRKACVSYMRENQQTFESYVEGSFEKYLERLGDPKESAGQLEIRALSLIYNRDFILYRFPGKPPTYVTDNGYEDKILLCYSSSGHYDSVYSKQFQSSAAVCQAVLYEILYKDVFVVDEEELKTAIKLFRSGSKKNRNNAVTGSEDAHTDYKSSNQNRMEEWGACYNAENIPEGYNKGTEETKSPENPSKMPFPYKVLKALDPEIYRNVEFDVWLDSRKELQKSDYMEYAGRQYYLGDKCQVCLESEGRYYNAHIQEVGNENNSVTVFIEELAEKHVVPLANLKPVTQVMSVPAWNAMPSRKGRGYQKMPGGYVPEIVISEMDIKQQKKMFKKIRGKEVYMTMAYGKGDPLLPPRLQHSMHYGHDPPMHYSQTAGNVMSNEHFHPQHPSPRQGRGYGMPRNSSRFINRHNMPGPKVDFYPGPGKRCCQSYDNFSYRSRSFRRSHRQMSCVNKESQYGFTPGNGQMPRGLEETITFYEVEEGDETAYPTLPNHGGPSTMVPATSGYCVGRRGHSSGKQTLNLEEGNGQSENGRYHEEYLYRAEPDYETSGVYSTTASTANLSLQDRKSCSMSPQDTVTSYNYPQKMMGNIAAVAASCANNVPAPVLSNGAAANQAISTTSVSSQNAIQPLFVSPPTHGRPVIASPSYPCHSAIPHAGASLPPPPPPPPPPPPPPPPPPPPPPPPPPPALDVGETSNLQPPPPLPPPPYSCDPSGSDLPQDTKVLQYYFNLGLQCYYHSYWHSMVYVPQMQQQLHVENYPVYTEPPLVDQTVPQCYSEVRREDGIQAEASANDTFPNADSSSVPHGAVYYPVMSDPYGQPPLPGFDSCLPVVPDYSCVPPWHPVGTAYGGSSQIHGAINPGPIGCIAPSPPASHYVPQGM", "how_it_was_run": "(§1)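 Each value is an average log2 ratio of fragment to vehicle, tested by unpaired t-test. The underlying Spectronaut label-free quantities were global-median-normalised, and only proteins with ≥2 unique peptides were included. Triplicate HEK293T lysate samples (495 µg) were exposed to fragment at 200 µM or vehicle for 3 h, then to Biotin-Ahx-Ub-VS at 0.5 µM final for 1 h, before NeutrAvidin enrichment of labelled DUBs, LysC and trypsin digestion, and diaPASEF LC-MS/MS.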"}, "ATXN3": {"target": "ATXN3 (UniProt P54252)", "sequence (P54252 whole entry)": "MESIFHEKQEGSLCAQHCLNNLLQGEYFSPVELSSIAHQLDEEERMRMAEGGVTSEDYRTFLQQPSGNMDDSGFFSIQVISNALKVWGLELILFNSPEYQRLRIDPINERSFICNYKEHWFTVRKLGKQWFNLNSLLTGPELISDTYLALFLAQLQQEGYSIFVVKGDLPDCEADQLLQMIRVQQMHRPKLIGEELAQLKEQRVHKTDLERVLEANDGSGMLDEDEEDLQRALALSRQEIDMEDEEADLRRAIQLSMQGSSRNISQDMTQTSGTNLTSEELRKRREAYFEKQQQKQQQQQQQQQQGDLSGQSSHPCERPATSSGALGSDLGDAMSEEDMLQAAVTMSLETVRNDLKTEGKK", "how_it_was_run": "as §1"}, "BAP1": {"target": "T2, BAP1 (UniProt Q92560)", "T2 sequence (whole entry)": "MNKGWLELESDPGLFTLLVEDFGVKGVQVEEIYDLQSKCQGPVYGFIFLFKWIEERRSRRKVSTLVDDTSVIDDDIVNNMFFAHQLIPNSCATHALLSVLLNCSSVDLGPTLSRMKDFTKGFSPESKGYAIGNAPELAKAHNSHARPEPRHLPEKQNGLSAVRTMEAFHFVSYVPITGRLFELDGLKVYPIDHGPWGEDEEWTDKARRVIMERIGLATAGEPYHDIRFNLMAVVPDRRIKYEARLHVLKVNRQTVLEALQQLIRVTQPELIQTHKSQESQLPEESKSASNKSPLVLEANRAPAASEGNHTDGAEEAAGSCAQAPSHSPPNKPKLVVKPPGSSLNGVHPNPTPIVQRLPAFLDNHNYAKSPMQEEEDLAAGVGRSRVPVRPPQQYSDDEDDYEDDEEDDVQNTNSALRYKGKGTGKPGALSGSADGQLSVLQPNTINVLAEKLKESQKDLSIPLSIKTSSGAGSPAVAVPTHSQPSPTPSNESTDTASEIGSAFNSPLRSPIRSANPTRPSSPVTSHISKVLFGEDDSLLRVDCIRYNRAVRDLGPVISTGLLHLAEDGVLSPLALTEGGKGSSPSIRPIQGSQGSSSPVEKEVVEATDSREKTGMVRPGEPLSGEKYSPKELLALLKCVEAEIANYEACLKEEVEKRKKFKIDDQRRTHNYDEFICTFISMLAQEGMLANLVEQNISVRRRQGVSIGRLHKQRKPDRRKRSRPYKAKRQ", "how_it_was_run": "as §1"}, "EIF3F": {"target": "EIF3F (UniProt O00303)", "sequence (O00303 whole entry)": "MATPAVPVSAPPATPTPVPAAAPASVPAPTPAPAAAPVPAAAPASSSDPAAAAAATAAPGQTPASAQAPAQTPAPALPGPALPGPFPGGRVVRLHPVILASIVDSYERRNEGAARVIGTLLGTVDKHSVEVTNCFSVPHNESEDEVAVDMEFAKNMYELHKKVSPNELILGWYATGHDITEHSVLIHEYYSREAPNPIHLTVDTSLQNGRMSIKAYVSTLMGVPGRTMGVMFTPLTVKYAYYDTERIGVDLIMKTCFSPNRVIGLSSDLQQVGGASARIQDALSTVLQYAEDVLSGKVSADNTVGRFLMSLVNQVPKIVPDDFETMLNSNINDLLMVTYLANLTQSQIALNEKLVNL", "how_it_was_run": "as §1"}, "EIF3H": {"target": "EIF3H (UniProt O15372)", "sequence (O15372 whole entry)": "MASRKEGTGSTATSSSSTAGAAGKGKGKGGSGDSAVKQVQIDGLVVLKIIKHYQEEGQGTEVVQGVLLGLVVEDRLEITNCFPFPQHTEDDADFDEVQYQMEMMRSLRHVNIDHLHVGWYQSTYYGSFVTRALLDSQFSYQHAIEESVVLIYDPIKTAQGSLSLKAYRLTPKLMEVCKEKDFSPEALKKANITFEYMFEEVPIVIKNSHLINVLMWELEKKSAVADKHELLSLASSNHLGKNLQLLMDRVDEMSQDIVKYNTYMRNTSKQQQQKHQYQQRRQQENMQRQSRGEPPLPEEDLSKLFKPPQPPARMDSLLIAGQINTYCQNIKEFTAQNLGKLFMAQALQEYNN", "how_it_was_run": "as §1"}, "FAM105A": {"target": "T3, FAM105A (UniProt Q9NUU6)", "T3 sequence (whole entry)": "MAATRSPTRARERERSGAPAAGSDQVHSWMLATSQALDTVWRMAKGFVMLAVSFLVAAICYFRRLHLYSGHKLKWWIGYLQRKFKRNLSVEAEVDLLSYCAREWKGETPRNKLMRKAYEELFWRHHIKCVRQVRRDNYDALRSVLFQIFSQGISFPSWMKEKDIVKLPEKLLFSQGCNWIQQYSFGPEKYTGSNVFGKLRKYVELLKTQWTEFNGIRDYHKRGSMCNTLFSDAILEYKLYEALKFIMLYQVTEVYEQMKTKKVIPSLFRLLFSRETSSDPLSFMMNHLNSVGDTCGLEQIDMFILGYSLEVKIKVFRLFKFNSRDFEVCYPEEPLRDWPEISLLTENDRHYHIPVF", "how_it_was_run": "as §1"}, "OTUB1": {"target": "OTUB1 (UniProt Q96FW1)", "sequence (Q96FW1 whole entry)": "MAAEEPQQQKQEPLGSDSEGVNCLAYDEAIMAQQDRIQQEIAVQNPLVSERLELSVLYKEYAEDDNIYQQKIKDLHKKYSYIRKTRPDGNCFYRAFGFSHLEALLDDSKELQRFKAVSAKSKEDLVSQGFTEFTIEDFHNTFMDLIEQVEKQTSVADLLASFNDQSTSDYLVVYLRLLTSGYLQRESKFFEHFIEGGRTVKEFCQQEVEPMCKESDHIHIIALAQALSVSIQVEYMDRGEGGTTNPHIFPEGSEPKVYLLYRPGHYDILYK", "how_it_was_run": "as §1"}, "OTUD4": {"target": "T4, OTUD4 (UniProt Q01804)", "T4 sequence (whole entry)": "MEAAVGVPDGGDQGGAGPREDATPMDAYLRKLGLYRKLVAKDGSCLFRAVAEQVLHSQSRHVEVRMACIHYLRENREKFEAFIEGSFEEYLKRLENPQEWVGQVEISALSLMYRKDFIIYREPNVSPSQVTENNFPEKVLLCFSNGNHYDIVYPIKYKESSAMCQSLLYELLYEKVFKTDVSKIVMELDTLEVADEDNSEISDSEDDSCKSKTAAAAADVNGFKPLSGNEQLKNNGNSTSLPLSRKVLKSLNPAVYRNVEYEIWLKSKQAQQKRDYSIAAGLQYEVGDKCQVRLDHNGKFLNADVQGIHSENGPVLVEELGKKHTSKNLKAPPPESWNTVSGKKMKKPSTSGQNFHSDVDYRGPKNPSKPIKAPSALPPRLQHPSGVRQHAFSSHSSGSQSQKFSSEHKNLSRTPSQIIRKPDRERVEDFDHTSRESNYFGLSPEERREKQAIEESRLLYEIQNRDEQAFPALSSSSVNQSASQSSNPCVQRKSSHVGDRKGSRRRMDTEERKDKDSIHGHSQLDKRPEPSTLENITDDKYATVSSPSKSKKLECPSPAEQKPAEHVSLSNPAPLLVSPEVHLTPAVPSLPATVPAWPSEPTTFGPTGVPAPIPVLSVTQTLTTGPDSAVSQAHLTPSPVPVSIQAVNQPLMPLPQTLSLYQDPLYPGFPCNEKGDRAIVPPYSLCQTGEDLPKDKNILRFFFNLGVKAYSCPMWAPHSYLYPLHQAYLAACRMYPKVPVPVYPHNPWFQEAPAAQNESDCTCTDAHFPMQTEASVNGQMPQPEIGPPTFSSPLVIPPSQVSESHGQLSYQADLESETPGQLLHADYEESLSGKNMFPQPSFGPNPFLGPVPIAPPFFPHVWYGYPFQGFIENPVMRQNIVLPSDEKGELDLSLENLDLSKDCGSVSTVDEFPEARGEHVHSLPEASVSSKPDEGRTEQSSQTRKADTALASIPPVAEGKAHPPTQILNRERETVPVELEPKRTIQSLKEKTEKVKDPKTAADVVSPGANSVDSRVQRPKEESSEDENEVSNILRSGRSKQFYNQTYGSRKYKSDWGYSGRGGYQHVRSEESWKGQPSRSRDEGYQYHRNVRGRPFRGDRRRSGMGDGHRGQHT", "how_it_was_run": "as §1"}, "OTUD5": {"target": "T5, OTUD5 (UniProt Q96G74)", "T5 sequence (whole entry)": "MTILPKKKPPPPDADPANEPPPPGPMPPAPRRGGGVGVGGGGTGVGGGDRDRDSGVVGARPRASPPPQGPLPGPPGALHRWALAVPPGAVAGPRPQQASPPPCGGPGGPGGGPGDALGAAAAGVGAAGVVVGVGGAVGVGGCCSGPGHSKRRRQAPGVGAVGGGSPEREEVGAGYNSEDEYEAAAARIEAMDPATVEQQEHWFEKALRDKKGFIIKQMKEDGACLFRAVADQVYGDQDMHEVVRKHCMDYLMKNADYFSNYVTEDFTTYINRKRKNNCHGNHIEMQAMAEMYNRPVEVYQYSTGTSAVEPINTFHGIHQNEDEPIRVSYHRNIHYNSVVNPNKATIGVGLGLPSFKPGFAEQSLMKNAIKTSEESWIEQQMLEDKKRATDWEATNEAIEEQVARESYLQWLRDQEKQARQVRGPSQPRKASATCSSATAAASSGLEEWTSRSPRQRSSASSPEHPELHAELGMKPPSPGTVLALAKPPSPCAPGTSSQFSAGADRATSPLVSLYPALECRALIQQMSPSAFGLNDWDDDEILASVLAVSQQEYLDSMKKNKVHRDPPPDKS", "how_it_was_run": "as §1"}}, "note": "Values without a mark were called inactive."}
{"compound": "O=C(CCl)Nc1ccc(Cl)c(F)c1", "values": [{"measurement": "log2 ratio of Biotin-Ahx-Ub-VS probe labelling", "setting": "ALG13", "value": 0.149}, {"measurement": "log2 ratio of Biotin-Ahx-Ub-VS probe labelling", "setting": "ATXN3", "value": "-1.07 (active)"}, {"measurement": "log2 ratio of Biotin-Ahx-Ub-VS probe labelling", "setting": "BAP1", "value": "-3.03 (active)"}, {"measurement": "log2 ratio of Biotin-Ahx-Ub-VS probe labelling", "setting": "EIF3F", "value": -0.0742}, {"measurement": "log2 ratio of Biotin-Ahx-Ub-VS probe labelling", "setting": "EIF3H", "value": 0.246}, {"measurement": "log2 ratio of Biotin-Ahx-Ub-VS probe labelling", "setting": "FAM105A", "value": -0.175}, {"measurement": "log2 ratio of Biotin-Ahx-Ub-VS probe labelling", "setting": "OTUB1", "value": -0.259}, {"measurement": "log2 ratio of Biotin-Ahx-Ub-VS probe labelling", "setting": "OTUD4", "value": "-1.33 (active)"}, {"measurement": "log2 ratio of Biotin-Ahx-Ub-VS probe labelling", "setting": "OTUD5", "value": -0.992}]}
